Measurements from PubChem BioAssay (EPA / NIEHS).
Records with an inconclusive call do not appear. Active and inactive are the calls of the source. The calls were made as follows, unless noted: active = hit-call score of the fitted dose curve at least 0.9, where 1 is the maximum; inactive = score below 0.9.

Tests used:
[1] = ATG_NFI_CIS: Attagene CIS-FACTORIAL HepG2 Assay for human Nuclear Factor I (NFI) (AID 2282989); details: HepG2 cis-regulatory reporter, NFI response element transcription; actives raise or lower the signal
Procedure, shortened: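 Reporter transcripts were measured by RT-PCR with fluorescent primer extension and capillary electrophoresis 24 h post-treatment. HepG2 cells carried transiently transfected cis-regulated reporter constructs reporting endogenous factor activity; gain or loss fitted against DMSO baseline.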

[2] = ATG_NF_kB_CIS: Attagene CIS-FACTORIAL HepG2 Assay for human Nuclear Factor Kappa B (NF-kB) (AID 2282991); details: HepG2 Attagene cis-factorial NF-kB reporter mRNA; actives raise or lower the signal
Procedure, shortened: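 Multiplexed cis-reporter assay in transiently transfected HepG2. 24 h treatment; RNA isolated, RT-PCR, labelled fragments resolved by CE. DMSO baseline.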

[3] = ATG_NRF2_ARE_CIS: Attagene CIS-FACTORIAL HepG2 Assay for human Nuclear Factor Erythroid 2 Related Factor 2 (NFR2) response to Antioxidant Response Elements (ARE) (AID 2282992); details: HepG2 Attagene ARE/NRF2 reporter, transcription factor activity; actives raise or lower the signal;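 as to AC50: reporter mRNA level measured by RT-PCR and capillary electrophoresis fluorescence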
Procedure, shortened: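 Cis-factorial assay: transfected HepG2 reporter library, 24 h dosing, mRNA readout via RT-PCR/CE; DMSO-referenced bidirectional analysis.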

[4] = ATG_Oct_MLP_CIS: Attagene CIS-FACTORIAL HepG2 Assay for human Octamer-Binding Transcription Factor (Oct) (AID 2282993); details: HepG2 Attagene cis-factorial Oct reporter, mRNA; actives raise or lower the signal
Procedure, shortened: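 Readout is reporter transcript level from RT-PCR with fluorescent primer extension and capillary electrophoresis, fitted in both directions against DMSO. Transfected HepG2 reporter units report endogenous factor activity after 24 h dosing.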

[5] = target: Cellular tumor antigen p53 (Homo sapiens) (UniProt P04637); test: ATG_p53_CIS: Attagene CIS-FACTORIAL HepG2 Assay for human p53 Transcription Factor (AID 2282994); details: HepG2 p53 cis-element reporter, Attagene mRNA; actives raise or lower the signal
Cellular tumor antigen p53 (Homo sapiens), sequence (P04637 whole entry, looked up): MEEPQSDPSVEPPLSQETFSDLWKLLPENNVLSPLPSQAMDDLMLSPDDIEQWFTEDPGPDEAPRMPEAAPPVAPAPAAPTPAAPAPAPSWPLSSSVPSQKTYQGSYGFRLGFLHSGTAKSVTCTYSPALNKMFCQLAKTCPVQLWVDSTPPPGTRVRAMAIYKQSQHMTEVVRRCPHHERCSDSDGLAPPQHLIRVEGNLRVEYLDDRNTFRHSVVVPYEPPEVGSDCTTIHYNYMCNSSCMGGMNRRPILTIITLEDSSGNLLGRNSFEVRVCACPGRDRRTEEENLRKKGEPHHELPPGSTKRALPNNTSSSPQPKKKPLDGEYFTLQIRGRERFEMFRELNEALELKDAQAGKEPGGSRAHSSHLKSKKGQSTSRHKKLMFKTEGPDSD
Procedure, shortened: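 Using HepG2 hepatoma cells carrying cis-acting multiplexed reporters, mRNA induction is detected after a 24 h exposure. Gain- and loss-of-signal responses are fitted relative to DMSO-treated cells.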

[6] = target: Peroxisome proliferator-activated receptor gamma (Homo sapiens) (UniProt P37231); test: ATG_PPARg_TRANS: Attagene TRANS-FACTORIAL HepG2 Assay for human Peroxisome Proliferator-activated Receptor-gamma (PPARg) (AID 2283007; active = hit-call score of the fitted dose curve at least 0.9, where 1 is the maximum)
Peroxisome proliferator-activated receptor gamma (Homo sapiens), sequence (P37231 whole entry, looked up): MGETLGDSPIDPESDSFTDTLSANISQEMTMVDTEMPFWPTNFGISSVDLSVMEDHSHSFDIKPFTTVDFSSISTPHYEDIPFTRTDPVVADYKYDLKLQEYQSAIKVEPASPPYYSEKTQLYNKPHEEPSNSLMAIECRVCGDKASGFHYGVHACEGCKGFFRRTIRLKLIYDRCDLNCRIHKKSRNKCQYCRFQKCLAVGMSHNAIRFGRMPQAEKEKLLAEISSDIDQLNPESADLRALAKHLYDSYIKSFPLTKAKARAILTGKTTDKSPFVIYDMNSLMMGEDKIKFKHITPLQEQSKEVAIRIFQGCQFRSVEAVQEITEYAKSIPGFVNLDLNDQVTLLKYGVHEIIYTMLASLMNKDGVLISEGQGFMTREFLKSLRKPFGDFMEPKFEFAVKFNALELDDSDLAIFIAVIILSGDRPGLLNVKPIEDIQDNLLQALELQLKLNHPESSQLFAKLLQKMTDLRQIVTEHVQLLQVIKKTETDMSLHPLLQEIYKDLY
Procedure, shortened: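 Human hepatoma HepG2, transient MRTU transfection, 24 h treatment. mRNA reporter signal by RT-PCR plus capillary electrophoresis, fluorescence detection; fitted for increase over DMSO negative control.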

[7] = target: human Peroxisome Proliferator-activated Receptor alpha (PPARa), PPARA (gene 5465) (UniProt Q07869); test: ATG_PPARa_TRANS: Attagene TRANS-FACTORIAL HepG2 Assay for human Peroxisome Proliferator-activated Receptor alpha (PPARa) (AID 2283001; active = hit-call score of the fitted dose curve at least 0.9, where 1 is the maximum)
human Peroxisome Proliferator-activated Receptor alpha (PPARa), PPARA (gene 5465), sequence (Q07869 whole entry, looked up, the tested form may be a part): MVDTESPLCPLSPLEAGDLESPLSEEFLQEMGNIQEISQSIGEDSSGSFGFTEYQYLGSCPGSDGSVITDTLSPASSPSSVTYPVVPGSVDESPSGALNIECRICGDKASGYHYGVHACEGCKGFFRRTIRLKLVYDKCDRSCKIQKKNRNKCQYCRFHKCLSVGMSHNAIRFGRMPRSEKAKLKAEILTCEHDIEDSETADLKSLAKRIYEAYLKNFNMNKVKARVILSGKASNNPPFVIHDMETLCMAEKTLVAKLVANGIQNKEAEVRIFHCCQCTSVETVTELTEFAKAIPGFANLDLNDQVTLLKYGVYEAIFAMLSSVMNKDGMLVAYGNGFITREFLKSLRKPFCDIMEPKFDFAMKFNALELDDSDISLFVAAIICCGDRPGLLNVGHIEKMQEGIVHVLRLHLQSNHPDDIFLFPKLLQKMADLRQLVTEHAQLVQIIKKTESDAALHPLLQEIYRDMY
Procedure, shortened: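 Gain-of-signal endpoint: reporter mRNA induction relative to DMSO, detected by fluorescent RT-PCR and capillary electrophoresis. HepG2 cells transiently carried GAL4-UAS-driven reporter units plus NR-Gal4 fusion; exposure lasted 24 h.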

[8] = target: Nuclear receptor subfamily 1 group I member 2 (Homo sapiens) (UniProt O75469); test: ATG_PXR_TRANS: Attagene TRANS-FACTORIAL HepG2 Assay for human Pregnane X Receptor (PXR) (AID 2283008; active = hit-call score of the fitted dose curve at least 0.9, where 1 is the maximum)
Nuclear receptor subfamily 1 group I member 2 (Homo sapiens), sequence (O75469 whole entry, looked up, the tested form may be a part): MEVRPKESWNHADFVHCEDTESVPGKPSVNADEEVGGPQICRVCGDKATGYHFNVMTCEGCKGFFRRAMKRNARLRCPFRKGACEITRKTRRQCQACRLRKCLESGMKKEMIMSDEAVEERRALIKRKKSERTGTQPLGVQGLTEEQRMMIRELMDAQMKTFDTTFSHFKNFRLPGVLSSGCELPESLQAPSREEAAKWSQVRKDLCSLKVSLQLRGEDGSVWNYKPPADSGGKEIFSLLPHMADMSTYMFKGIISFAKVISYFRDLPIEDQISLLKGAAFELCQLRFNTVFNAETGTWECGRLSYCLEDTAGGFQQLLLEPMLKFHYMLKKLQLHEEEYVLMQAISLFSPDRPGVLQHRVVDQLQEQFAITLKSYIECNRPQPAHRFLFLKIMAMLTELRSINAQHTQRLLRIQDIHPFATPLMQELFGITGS
Procedure, shortened: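 Fluorescence intensity of FAM-labelled, HpaI-digested reporter amplicons, separated by capillary electrophoresis, quantifies induction. HepG2 cells with PXR-Gal4 trans-reporter system were exposed 24 h; DMSO defines baseline.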

[9] = target: human Retinoic Acid Receptor beta (RARb), RARB (gene 5915) (UniProt P10826); test: ATG_RARb_TRANS: Attagene TRANS-FACTORIAL HepG2 Assay for human Retinoic Acid Receptor beta (AID 2283004; active = hit-call score of the fitted dose curve at least 0.9, where 1 is the maximum)
human Retinoic Acid Receptor beta (RARb), RARB (gene 5915), sequence (P10826 whole entry, looked up, the tested form may be a part): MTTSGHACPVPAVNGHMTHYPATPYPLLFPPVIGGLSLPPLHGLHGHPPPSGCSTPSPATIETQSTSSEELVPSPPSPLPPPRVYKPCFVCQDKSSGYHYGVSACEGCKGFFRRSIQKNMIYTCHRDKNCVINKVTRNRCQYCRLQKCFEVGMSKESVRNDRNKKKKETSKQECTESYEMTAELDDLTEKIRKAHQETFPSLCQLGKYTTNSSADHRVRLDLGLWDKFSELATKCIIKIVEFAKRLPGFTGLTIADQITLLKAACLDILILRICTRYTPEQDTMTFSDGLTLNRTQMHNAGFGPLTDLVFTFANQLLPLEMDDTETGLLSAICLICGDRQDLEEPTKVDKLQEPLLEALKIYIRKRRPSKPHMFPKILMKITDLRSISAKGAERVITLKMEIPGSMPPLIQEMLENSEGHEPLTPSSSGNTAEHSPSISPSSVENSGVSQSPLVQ
Procedure, shortened: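 HepG2 cells transiently transfected with multiplexed GAL4-UAS reporter units expressing chimeric NR–Gal4 fusions; 24 h compound exposure. Reporter mRNA quantified by RT-PCR, 6-FAM labelling, HpaI digestion and capillary electrophoresis; gain-of-signal fitted against DMSO baseline.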

[10] = target: human RAR-related Orphan Receptor beta (RORb), RORB (gene 6096) (UniProt Q92753); test: ATG_RORb_TRANS: Attagene TRANS-FACTORIAL HepG2 Assay for human RAR-related Orphan Receptor beta (RORb) (AID 2283010; active = hit-call score of the fitted dose curve at least 0.9, where 1 is the maximum)
human RAR-related Orphan Receptor beta (RORb), RORB (gene 6096), sequence (Q92753 whole entry, looked up, the tested form may be a part): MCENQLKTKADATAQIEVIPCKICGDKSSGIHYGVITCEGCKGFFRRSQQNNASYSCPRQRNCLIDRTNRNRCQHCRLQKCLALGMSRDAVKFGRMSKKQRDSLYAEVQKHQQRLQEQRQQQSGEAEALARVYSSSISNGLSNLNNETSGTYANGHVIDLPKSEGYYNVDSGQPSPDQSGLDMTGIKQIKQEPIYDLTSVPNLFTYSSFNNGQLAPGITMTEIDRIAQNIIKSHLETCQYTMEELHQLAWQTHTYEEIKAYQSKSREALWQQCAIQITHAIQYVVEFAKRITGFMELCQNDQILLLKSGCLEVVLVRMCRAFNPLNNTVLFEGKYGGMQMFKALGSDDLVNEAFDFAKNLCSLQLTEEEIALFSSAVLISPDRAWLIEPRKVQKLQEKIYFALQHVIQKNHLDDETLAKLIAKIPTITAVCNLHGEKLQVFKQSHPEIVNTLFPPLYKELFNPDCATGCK
Procedure, shortened: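 HepG2 cells transiently transfected with GAL4-UAS reporter units expressing chimeric NR-Gal4 protein; reporter mRNA measured 24 h after dosing by RT-PCR, 6-FAM labelling and capillary electrophoresis. Gain-of-signal fitted relative to DMSO baseline.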

[11] = BSK_3C_TissueFactor: BioMAP Diversity Plus: 3C Assay for Tissue Factor Biomarker Activity (AID 2282997); details: BioMAP 3C HUVEC, tissue factor biomarker readout; actives raise or lower the signal
Procedure, shortened: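 Primary human umbilical vein endothelial cells in the 3C system were exposed to test chemical for 24 h, then Tissue Factor measured by ELISA. Activity was fitted bidirectionally against DMSO as negative control and baseline.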

[12] = BSK_3C_uPAR: BioMAP Diversity Plus: 3C Assay for Urokinase-type plasminogen activator receptor (uPAR) Biomarker Activity (AID 2282998); details: BioMAP 3C HUVEC, uPAR biomarker ELISA; actives raise or lower the signal
Procedure, shortened: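 Cell-surface uPAR on HUVEC (3C system) read by ELISA at 24 h post-treatment, with DMSO as baseline and fitting in both directions. Parallel cultures stained with SRB to flag overt cytotoxicity.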

[13] = BSK_3C_VCAM1: BioMAP Diversity Plus: 3C Assay for Vascular cell adhesion molecule 1 (VCAM1) Biomarker Activity (AID 2282999); details: BioMAP 3C HUVEC, VCAM1 ELISA, cytokine-stimulated; actives raise or lower the signal
Procedure, shortened: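 Human umbilical vein endothelial cells were dosed with compound for 24 h, after which cell-surface VCAM-1 was quantified by ELISA. Bidirectional curve fitting used DMSO as negative control and activity baseline.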

[14] = BSK_4H_Eotaxin3: BioMAP Diversity Plus: 4H Assay for Eotaxin 3 Biomarker Activity (AID 2283000); details: primary human endothelial cells (HUVEC); actives raise or lower the signal
Procedure, shortened: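 HUVEC, 24 h post-dose, ELISA for Eotaxin-3/CCL26. Gain or loss of signal fitted bidirectionally vs DMSO baseline.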

[15] = target: human Peroxisome Proliferator-activated Receptor delta (PPARd), PPARD (gene 5467) (UniProt Q03181); test: ATG_PPARd_TRANS: Attagene TRANS-FACTORIAL HepG2 Assay for human Peroxisome Proliferator-activated Receptor delta (PPARd) (AID 2283002; active = hit-call score of the fitted dose curve at least 0.9, where 1 is the maximum)
human Peroxisome Proliferator-activated Receptor delta (PPARd), PPARD (gene 5467), sequence (Q03181 whole entry, looked up, the tested form may be a part): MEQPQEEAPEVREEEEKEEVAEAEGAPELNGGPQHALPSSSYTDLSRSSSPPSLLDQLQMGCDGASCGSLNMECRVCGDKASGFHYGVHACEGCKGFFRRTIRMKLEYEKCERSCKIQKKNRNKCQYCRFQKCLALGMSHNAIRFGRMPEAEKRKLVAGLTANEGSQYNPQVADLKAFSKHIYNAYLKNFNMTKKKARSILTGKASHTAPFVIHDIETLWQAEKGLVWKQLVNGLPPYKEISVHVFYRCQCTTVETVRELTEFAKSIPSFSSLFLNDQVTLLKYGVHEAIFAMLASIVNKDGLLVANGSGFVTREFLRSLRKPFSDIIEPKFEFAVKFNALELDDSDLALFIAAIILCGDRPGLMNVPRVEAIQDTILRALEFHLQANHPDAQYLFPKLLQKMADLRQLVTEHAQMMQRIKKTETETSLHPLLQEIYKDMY
Procedure, shortened: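 HepG2 cells transiently transfected with multiplexed GAL4-UAS reporter units and exogenous chimeric NR-Gal4 proteins; 24 h compound exposure. Reporter mRNA measured by RT-PCR, 6-FAM labelling, HpaI digestion and capillary electrophoresis; gain of signal versus DMSO.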

[16] = read-out: Intercellular Adhesion Molecule 1 (ICAM1), ICAM1 (gene 3383); test: BSK_3C_ICAM1: BioMAP Diversity Plus: 3C Assay for Intercellular Adhesion Molecule 1 (ICAM1) Biomarker Activity (AID 2283003); details: primary human endothelial cells (HUVEC); actives raise or lower the signal
Procedure, shortened: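 HUVEC primary cells stimulated under 3C conditions; ICAM1 measured by ELISA 24 h after compound dosing. Curves fitted bidirectionally against the DMSO baseline. Overt cytotoxicity checked by SRB staining of parallel cultures.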

[17] = BSK_3C_Proliferation: Cell Proliferation Assessment in the BioMAP Diversity Plus: 3C Assay (AID 2283006); details: primary human endothelial cells (HUVEC);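 as to AC50: potency may reflect either rise or fall in cell number versus DMSO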
Procedure, shortened: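 Subconfluent HUVEC (3C system) cultured with chemical; relative cell number read at 48 h by sulforhodamine B total-protein staining (0.1% SRB after 10% TCA fixation, 560 nm). Bidirectional fit relative to DMSO.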

[18] = target: Retinoic acid receptor alpha (Homo sapiens) (UniProt P10276); test: ATG_RARa_TRANS: Attagene TRANS-FACTORIAL HepG2 Assay for human Retinoic Acid Receptor alpha (RARa) (AID 2283005; active = hit-call score of the fitted dose curve at least 0.9, where 1 is the maximum)
Retinoic acid receptor alpha (Homo sapiens), sequence (P10276 whole entry, looked up, the tested form may be a part): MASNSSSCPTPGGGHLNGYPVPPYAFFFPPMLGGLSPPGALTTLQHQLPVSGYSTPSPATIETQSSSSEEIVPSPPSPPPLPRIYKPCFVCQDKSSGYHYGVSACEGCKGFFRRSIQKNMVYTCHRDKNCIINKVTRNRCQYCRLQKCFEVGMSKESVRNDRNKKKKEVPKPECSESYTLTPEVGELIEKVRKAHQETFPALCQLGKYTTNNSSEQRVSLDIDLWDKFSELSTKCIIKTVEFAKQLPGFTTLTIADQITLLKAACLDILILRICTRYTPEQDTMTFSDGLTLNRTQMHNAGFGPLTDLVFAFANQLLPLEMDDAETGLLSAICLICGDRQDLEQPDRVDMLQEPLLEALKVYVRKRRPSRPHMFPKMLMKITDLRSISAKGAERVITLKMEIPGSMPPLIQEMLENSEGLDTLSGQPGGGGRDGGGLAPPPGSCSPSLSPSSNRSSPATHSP
Procedure, shortened: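 HepG2 cells transiently transfected with multiple reporter units expressing chimeric RARα-GAL4 fusion, with GAL4-UAS-driven reporters. After 24 h compound exposure, reporter mRNA induction quantified by RT-PCR and capillary electrophoresis with fluorescent labeling; gain-of-signal fitted relative to DMSO control.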

[19] = target: human Retinoic Acid Receptor gamma (RARg), RARG (gene 5916) (UniProt P13631); test: ATG_RARg_TRANS: Attagene TRANS-FACTORIAL HepG2 Assay for human Retinoic Acid Receptor gamma (RARg) (AID 2283009; active = hit-call score of the fitted dose curve at least 0.9, where 1 is the maximum)
human Retinoic Acid Receptor gamma (RARg), RARG (gene 5916), sequence (P13631 whole entry, looked up, the tested form may be a part): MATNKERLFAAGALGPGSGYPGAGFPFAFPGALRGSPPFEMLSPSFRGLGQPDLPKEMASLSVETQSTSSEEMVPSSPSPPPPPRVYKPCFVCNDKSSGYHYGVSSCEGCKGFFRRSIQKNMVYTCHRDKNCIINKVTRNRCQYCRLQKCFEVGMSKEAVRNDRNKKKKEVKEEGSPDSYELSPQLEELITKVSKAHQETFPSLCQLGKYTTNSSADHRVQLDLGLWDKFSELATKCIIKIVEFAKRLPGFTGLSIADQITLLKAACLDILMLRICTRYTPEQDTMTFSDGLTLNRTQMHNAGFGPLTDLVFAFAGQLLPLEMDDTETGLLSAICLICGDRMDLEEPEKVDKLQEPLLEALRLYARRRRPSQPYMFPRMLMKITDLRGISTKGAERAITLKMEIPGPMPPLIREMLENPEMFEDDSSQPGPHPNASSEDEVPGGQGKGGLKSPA
Procedure, shortened: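 HepG2 transiently transfected with GAL4-UAS reporter units and chimeric NR-Gal4 constructs; 24 h compound exposure. Reporter mRNA quantified by RT-PCR, FAM labeling, HpaI digestion and capillary electrophoresis; gain-of-signal versus DMSO.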

Measured: AC50

NNC(=S)NN
inactive: [1] | [2] | [3] | [4] | [5] | [6]

CC1CN1P(=O)(N1CC1C)N1CC1C (stereo unspecified)
inactive: [1] | [2] | [4] | [7] | [6] | [8]

O=C/C=C/c1ccccc1
active: [6] 28.7 µM | [8] 12.1 µM
inactive: [1] | [2] | [4] | [5] | [7] | [9] | [10]

C=C(C)C(=O)[O][Sn]([CH2]CCC)([CH2]CCC)[CH2]CCC
active: [3] 0.26 µM | [4] 0.412 µM | [11] 0.148 µM | [12] 148 nM | [13] 148 nM | [14] 0.254 µM | [16] 155 nM | [17] 0.148 µM | [6] 0.291 µM | [8] 0.286 µM
inactive: [1] | [2] | [5] | [7] | [15]

CC(=O)c1cc(C(C)(C)C)cc2c1CCC2(C)C
active: [1] 74.2 µM | [2] 156 µM | [3] 61.7 µM | [4] 68.3 µM | [8] 5.5 µM
inactive: [5] | [15] | [6]

OCc1ccco1
active: [17] 19.8 µM | [6] 39.7 µM
not listed: [3] | [7] | [9] | [14] | [15] | [18] | [19]
inactive: all other assays above

CCCCC(CC)CO[N+](=O)[O-] (stereo unspecified)
inactive: [1] | [4] | [5] | [12] | [13] | [15] | [16] | [8]
active: [3] 167 µM | [11] 28.6 µM | [14] 30.4 µM | [17] 30.8 µM

Cc1ccc(N)cc1Cl
inactive: [1] | [2] | [3] | [4] | [7] | [6] | [8]

NC(=S)Nc1ccccc1
not listed: [5] | [6] | [8] | [10] | [19]
inactive: all other assays above

O=C1C(Cl)=C(Cl)C(=O)c2ccccc21
active: [3] 2.2 µM
not listed: [11] | [12] | [13] | [14] | [15] | [16] | [17]
inactive: all other assays above

C1CCC(NC2CCCCC2)CC1
inactive: [1] | [4] | [5] | [7] | [9] | [18] | [6] | [8] | [19]

O=C(O)CCC(F)(C(F)(F)F)C(F)(F)F
inactive: [11] | [12] | [13] | [16] | [17]

O=C1CCCN1
inactive: [1] | [2] | [4] | [15] | [6]

CC(C)C1CCC(Cc2ccc(Cl)cc2)C1(O)Cn1cncn1 (stereo unspecified)
active: [3] 13.2 µM | [5] 11 µM | [8] 1.79 µM
inactive: [1] | [2] | [4] | [9] | [18] | [6] | [19]

ClCc1cccnc1
active: [1] 60.8 µM | [3] 27.9 µM | [4] 50.9 µM | [6] 51.8 µM
inactive: [2] | [5] | [15] | [8] | [10]

CCC1(c2ccc(N)cc2)CCC(=O)NC1=O (stereo unspecified)
inactive: [1] | [3] | [4] | [6] | [8]

CN(C)P(=O)(N(C)C)N(C)C
inactive: [1] | [3] | [4] | [5] | [18] | [6] | [8]

O=CC=O
inactive: [1] | [3] | [4] | [7] | [15] | [6] | [10]

CN(C)N=O
not listed: [6] | [9] | [10] | [14] | [15] | [18]
inactive: all other assays above
